Screening results (PubChem BioAssay)
A selection: hits, their analogues and other compounds. The true share with any hit is near 6.9%.
Beta apoptosis: blocks beta cell apoptosis; INS-1E cytokine-induced death, ATP luminescence, 48 h; percent of positive-control rescue, neutral wells zero; 300,000 compounds, 0.8% hits; protection from apoptosis, % (no concentration beside the values);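 active means Every replicate reaches about 75%, or at least half do and their mean reaches it too, limit read from the data; inconclusive means At least half of replicates reach the limit but their mean does not; inactive means Under half of replicates reach the limit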;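 further: 0% = cytokine-treated negative control wells and 100% = positive control rescue; higher means more ATP so stronger rescue from cytokine killing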
CSC inhib: cancer stem cell inhibition; cancer stem cell-like cells viability, luminescence; 300,000 compounds, 1.1% hits; inhibition, % at 7.5 µM; in the data active means inhibition above about 75%; inconclusive means no clear call, values can overlap the other calls; tested in HMLE shEcad cells
GRIN3A LBD mod: NR3A (human) ligand-binding domain modulation; 340,000 compounds, 2.5% hits; AID 1259313; NR3A LBD differential scanning fluorimetry, Tm shift; 0% = protein alone, 100% = glycine-bound protein; Tm shift relative to glycine control, % at 25 µM;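 active means melting temperature shift of at least 10% of the positive control shift, at one fixed dose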
Mdm2-MdmX inh: human Mdm2/MdmX binding inhibition; O15151+Q00987; SaOS-2 split-luciferase Mdm2/MdmX complementation, luminescence; inhibition, % at 8 µM; 330,000 compounds, 3% hits; AID 485346;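 active means inhibition of at least 50% at 8 µM in the primary screen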
Target sequence (O15151 whole entry, looked up): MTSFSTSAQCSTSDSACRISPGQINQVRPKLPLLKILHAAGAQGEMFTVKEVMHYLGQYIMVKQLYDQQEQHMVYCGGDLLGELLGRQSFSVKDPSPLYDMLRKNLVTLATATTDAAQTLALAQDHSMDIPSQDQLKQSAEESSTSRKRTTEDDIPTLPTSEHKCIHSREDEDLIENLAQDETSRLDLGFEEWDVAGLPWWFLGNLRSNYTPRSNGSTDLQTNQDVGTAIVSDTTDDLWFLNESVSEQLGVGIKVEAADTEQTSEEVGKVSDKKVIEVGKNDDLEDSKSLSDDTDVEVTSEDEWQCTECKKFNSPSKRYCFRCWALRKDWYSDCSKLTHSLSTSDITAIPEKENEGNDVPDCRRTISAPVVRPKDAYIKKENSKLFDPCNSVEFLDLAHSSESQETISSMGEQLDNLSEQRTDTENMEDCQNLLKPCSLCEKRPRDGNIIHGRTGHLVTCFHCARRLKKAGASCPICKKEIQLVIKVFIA
Target sequence (Q00987 whole entry, looked up): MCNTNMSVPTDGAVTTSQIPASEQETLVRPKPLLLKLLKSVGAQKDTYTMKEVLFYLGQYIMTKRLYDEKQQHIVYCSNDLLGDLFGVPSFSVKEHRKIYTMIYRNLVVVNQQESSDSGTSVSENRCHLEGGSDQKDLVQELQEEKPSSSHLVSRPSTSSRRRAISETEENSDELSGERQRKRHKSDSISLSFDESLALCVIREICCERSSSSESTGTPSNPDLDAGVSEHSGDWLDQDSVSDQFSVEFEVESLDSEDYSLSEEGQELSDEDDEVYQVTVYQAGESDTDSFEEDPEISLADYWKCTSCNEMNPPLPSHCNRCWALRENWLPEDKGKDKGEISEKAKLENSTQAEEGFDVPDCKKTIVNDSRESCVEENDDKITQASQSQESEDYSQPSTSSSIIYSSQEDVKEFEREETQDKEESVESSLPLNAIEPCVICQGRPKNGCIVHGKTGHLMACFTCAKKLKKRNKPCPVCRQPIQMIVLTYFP
SKKanGAS inh: SKKanGAS growth inhibition; 300,000 compounds, 1.3% hits; inhibition, % at 7.5 µM; S. pyogenes SKKanGAS, kanamycin growth, BacTiter-Glo, 6 h; AID 1662;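 active means mean replicate score, as percent of positive control median, at least 50; inconclusive means mean below 50 but one replicate at or above 50; inactive means mean and every replicate below 50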;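 further: strain carries kanamycin resistance gene driven by streptokinase promoter and grows in 40 µg/ml kanamycin; loss of luminescence reflects streptokinase promoter inhibition or plain growth inhibition; 0% = median of DMSO wells and 100% = positive control at its reference dose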
MPTP inh: permeability transition pore inhibition. 360,000 compounds, 1.4% hits. AID 602449. inhibition, % at 10 µM. isolated mouse mitochondria, Ca2+ swelling absorbance, 30 min;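 active means inhibition of 50% or more, scaled per plate between neutral and stimulator controls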;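 further: 0% = DMSO wells given calcium and 100% = 1 mM EGTA wells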
Mdm2-MdmX conf: confirmation of human Mdm2/MdmX interaction inhibitors | shares compounds with Mdm2-MdmX inh | Mdm2-MdmX binding, luminescent assay | inhibition, % at 8 µM | 10,000 compounds, 55% hits | AID 489028; in the data active means inhibition above about 40%
FLuc counter: counter-screen for Mdm2/MdmX inhibitors: full-length luciferase; SaOS-2 full-length luciferase counterscreen, luminescence; shares compounds with Mdm2-MdmX inh; 6,200 compounds, 77% hits; inhibition, % at 8 µM;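 active means mean inhibition at 8 µM reaching about 37%, which flags the compound as non-specific, limit read from the data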;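 further: p53-null SaOS-2 cells with luciferase driven by a doxycycline-inducible promoter; compound on cells about two nights before reading with doxycycline added after day one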
The depositor's hits bear a star; ? = inconclusive; . = no result shown.

SMILES | Beta apoptosis | CSC inhib | GRIN3A LBD mod | Mdm2-MdmX inh | SKKanGAS inh | MPTP inh | Mdm2-MdmX conf | others
Cc1cccc(OCC(=O)NC(=S)Nc2ccccc2N2CCOCC2)c1C | 0 | 21 | 16* | 73* | -6 | 0 | 15
O=C(CSc1nnc(C2CCCCC2)o1)Nc1ccccc1Cl | -3 | -4 | 1 | -79 | 0 | 1 | .
C=CCNC(=O)C1CC(=O)N(c2ccc(OCC(=O)Nc3cccc(OC)c3)cc2)C1 (stereo not given) | 4 | -3 | 1 | 3 | 4 | 0 | .
COn1c2c(c3c4no[n+]([O-])c4ccc31)CCCC2 | 3 | -7 | 1 | 8 | 5 | 1 | .
C/C(=N\Nc1cc(-c2ccccc2)nc(-c2ccccc2)n1)c1ccc(O)c(C)c1 | 17 | . | 28* | 53* | 98* | 6 | 6
COc1cc(NC(=S)NC(=O)c2ccc(C(C)(C)C)cc2)ccc1NC(=O)c1cccs1 | 20 | 71 | 0 | 90* | 11 | 2 | 68* | FLuc counter=28
CCc1ccc(NC(=O)CN(CC(=O)Nc2ccc(CC)cc2)CC(C)O)cc1 (stereo not given) | 2 | 5 | -4 | 7 | 9 | 2 | .
Cc1ccc(NC2=C(NCCO)C(=O)c3ccccc3C2=O)cc1 | 18 | 8 | 0 | -32 | 2 | 2 | .
CCC1CCc2sc(C(=O)NCC(c3ccccc3OC)N3CCCC3)cc2C1 (stereo not given) | 0 | -9 | -1 | 75* | . | 1 | 18
CC(C)C[C@H]1CN=C(N(C)C)N1CCc1cccc(F)c1 | -8 | -14 | 0 | 23 | . | 0 | .
COc1cc(OC)c(OC)cc1C=Cc1ccc2ccccc2n1 | . | . | . | . | . | 0 | .
CCOC(=O)c1cc(-c2ccccc2)sc1NC(=O)c1ccc(OC)cc1 | 25 | -13 | 2 | 75* | 4 | . | 20
NC(=O)c1cc([N+](=O)[O-])ccc1NCC1CCCCC1 | 5 | 33 | 0 | 7 | . | -1 | .
CN1CCN(S(=O)(=O)c2ccc(SCCOc3ccc(Cl)cc3)nc2)CC1 | 6 | . | -1 | 59* | . | 0 | 32
CC(=O)Nc1ccc2oc(-c3ccccc3Br)nc2c1 | -4 | 4 | -11 | -156 | -18 | 2 | .
NS(=O)(=O)c1ccc(N=Nc2ccc(O)c3ncccc23)cc1 | 121* | 50 | 8 | 62* | 11 | 18 | 52* | FLuc counter=48*
Cc1cccc(NC(=O)c2nc[nH]c2C(=O)NCCCCNC(=O)c2[nH]cnc2C(=O)Nc2cccc(C)c2)c1 | 15 | 40 | 13* | 75* | . | 0 | 4
CCC(=O)Nc1nonc1-c1nc2ccccc2n1Cc1cccc2ccccc12 | 15 | 70 | 0 | 64* | 2 | 13 | 70* | FLuc counter=109*
CN1CCC(N(C)C(=O)/C=C/c2cn(-c3ccccc3)nc2-c2cccs2)CC1 | 5 | 42 | -1 | 76* | -2 | -2 | 35 | FLuc counter=67*
CCOc1ccc(-n2c(SCC(=O)Nc3nccs3)nc3c(c2=O)SCC3)cc1 | 17 | 12 | 5 | 59* | 2 | -2 | 17
O=C(NCCCN1CCCC1=O)c1ccc2c(c1)NC(=O)c1ccccc1S2 | 0 | 3 | -2 | -21 | 0 | -1 | .
COc1ccc(NC(=O)COC(=O)c2ccc(OCc3ccccc3Cl)c(OC)c2)c(OC)c1 | -3 | 16 | 1 | 61* | -1 | 3 | 16
Cc1cc(Cl)ccc1NC(=O)C(=O)N/N=C/c1ccc2c(c1)OCO2 | 3 | . | -1 | 31 | -3 | 2 | .
CCOc1cccc(C(=O)Nc2cccc(-c3nnc(-c4ccccc4)o3)c2)c1 | . | . | 3 | 51* | 15 | 14 | 25
